We go through 67 compounds from PubChem BioAssay AID1634 (National Center for Advancing Translational Sciences (NCATS), 2009).

Molecules are shown by their SMILES. The whole screen tested about 260,000 compounds, of which about 150 (0.058%) were called active. Where a call stands in place of a potency, no number is given. The sample holds actives, similar compounds and a random draw of the others, so the mix is not that of the screen. Calls come from the whole dose curve; as a rule, active = well fitted inhibition curve with a large enough effect; inconclusive = small, poorly fitted or top-dose-only effect; inactive = no such curve, though single readings can be large or run the other way.
Potency is the fitted concentration of half-maximal effect.

The assay deals with Pyruvate kinase PKM (Homo sapiens) (UniProt P14618). Put plainly: qHTS Assay for Inhibitors of Human Muscle isoform 2 Pyruvate Kinase. Note: nearly all actives have a fitted effect of over 60% in size. The following applies: purified PKM2, ATP generation, Kinase-Glo luminescence; series mostly up to 57.5 µM. On the procedure: NIH Chemical Genomics Center [NCGC] Matthew G. Vander Heiden, M.D., Ph.D. [Harvard Medical School, 77 Avenue Louis Pasteur, Boston, MA 02115] […] ATP generation was detected in a coupled reaction by luciferase-mediated luminescence, an ATP-dependent process. […] The enzyme was assayed at an intermediate level of activity to screen for both inhibitors and activators.
Chain of Pyruvate kinase PKM (Homo sapiens) (P14618 whole entry, looked up, canonical isoform): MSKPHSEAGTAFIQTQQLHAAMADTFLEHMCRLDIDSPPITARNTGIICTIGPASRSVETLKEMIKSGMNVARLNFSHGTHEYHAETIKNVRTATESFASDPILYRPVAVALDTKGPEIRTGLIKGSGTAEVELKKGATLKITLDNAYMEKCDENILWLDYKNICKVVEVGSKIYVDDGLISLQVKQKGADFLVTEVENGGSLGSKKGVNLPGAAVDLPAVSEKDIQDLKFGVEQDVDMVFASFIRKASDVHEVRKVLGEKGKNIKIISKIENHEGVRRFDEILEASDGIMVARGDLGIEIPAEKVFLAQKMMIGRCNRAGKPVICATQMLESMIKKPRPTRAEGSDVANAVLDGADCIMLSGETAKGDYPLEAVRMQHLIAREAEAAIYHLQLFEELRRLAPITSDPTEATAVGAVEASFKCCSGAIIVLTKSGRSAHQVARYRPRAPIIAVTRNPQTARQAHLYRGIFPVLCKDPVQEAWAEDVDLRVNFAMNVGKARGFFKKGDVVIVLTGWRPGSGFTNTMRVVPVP
NCGC Assay Protocol Summary: Three uL of substrate mix (at r.t.) in assay buffer (50 mM Imidazole pH7.2, 50 mM KCl, 7 mM MgCl2, 0.01% Tween 20, 0.05% BSA) was dispensed into white solid bottom 1,536 well microtiter plates so that the final concentrations of substrates in the assay were 0.1 mM ADP and 0.5 mM PEP. 23 nL of compound were delivered by a pin tool and 1 uL of enzyme mix in assay buffer (4 degree Celsius) was added. Plates were incubated at room temperature for 1 hour. Two uL of detection mix (Kinase-Glo, Promega; at 4 degree Celsius protected from light) was added and luminescence read by a ViewLux (Perkin Elmer) at 5 second exposure/plate. Data were normalized to the uninhibited and AC100 inhibition (no enzyme). To monitor activation, the first column contained a titration of the activator, NCGC00031955-01 (16-point 1:2 dilutions in duplicate starting at 57 uM) and the first 16 rows of column 4 contained 57 uM of NCGC00031955-01.
Consider `CCn1c(NCCc2ccc(OC)c(OC)c2)nc2c1c(=O)n(C)c(=O)n2C`, for which the Potency entry was “inactive”.

Turning to `Cc1cc(C)c(C#N)c(SCc2ccc3c(c2)OCO3)n1`, the Potency entry is “inactive”.

Turning to `CCC1CCCCN1CCCNC(=O)Cn1nc(-c2ccccc2)ccc1=O` (configuration not stated), the Potency result was “inactive”.

In the case of `Cc1ccc(NS(=O)(=O)c2cc3c(cc2C)NC(=O)CO3)cc1`, the Potency entry is “inactive”.

As to `Cc1ccc2nc(C)cc(N/N=C/c3ccc(F)cc3)c2c1`, the Potency entry was “inactive”.

In the case of `N#CCC(=O)N/N=C/c1cn(Cc2ccc3ccccc3c2)c2ccccc12`, the Potency entry was “inactive”.

For the compound `COc1ccc(-c2ccc(CCC(=O)O)n2NC(=O)c2ccc(C(C)(C)C)cc2)cc1`, the Potency entry is “inactive”.

As for `O=C(NCc1cccs1)C1CCN(S(=O)(=O)c2ccc(Cl)cc2)CC1`, the Potency entry was “inactive”.

As for `COc1ccc(SC[C@H](Cc2ccccc2)N2CCN(CCc3ccccc3)CCC2=O)cc1`, the Potency entry is “inactive”.

On to `CN(C)S(=O)(=O)c1ccc(NC(=O)COC(=O)c2n[nH]c3ccccc23)cc1`, for which the Potency result was “inactive”.

Regarding `Oc1ccc2nc(Cc3ccccc3)[nH]c2c1`, the Potency entry was “inactive”.

In the case of `O=C(NCc1cccs1)C1CCN(S(=O)(=O)c2ccc3c(c2)OCCO3)CC1`, the Potency result is “inactive”.

In the case of `Cc1noc(C)c1S(=O)(=O)Nc1ccc(C(=O)N2CCN(c3ccc(F)cc3)CC2)cc1`, the Potency result was “inactive”.

On to `O=C(CSc1nnc(-c2cccs2)n1Cc1ccccc1)N1CCc2ccccc2C1`, for which the Potency result was “inactive”.

Consider `Cn1c2ccccc2c(=O)c2c(=O)n(Cc3ccco3)c(COc3ccccc3)nc21`, for which the Potency entry is “inactive”.

Turning to `Cc1ccc(C(=O)Cn2cc([N+](=O)[O-])nc2C)cc1`, the Potency entry is “inactive”.

Take `CC(C)(C)c1ccc(C(=O)NCCn2c(N)c(C#N)c3nc4ccccc4nc32)cc1`: the Potency result was “inactive”.

Take `Cc1ccnc(NC(=O)c2ccoc2C)c1`: the Potency is 14.1 µM (active).

For the compound `CCOc1ccc(S(=O)(=O)Nc2nccs2)cc1`, the Potency entry was “inactive”.

As for `Cc1ccccc1CN1C[C@@H]2C[C@@H](c3cn(C)nc3-c3ccccc3)N3CCC[C@@]23C1=O`, the Potency result was “inactive”.

For `Cn1c(=O)n(C)c2cc(NS(=O)(=O)c3ccc(F)cc3)ccc21`, the Potency result is “inactive”.

As to `COc1cccc(NC(=O)CSc2nnc(Cc3ccc(OC)c(OC)c3)o2)c1`, the Potency entry is “inactive”.

For `CCOc1cc(/C=N/O)ccc1OCc1ccccc1F`, the Potency entry was “inactive”.

Turning to `O=C(/C=C/c1ccc(Cl)cc1Cl)c1cccnc1`, the Potency result was “inactive”.

Take `O=S(=O)(c1ccc(F)cc1)N1CCN(C(=S)NCc2ccco2)CC1`: the Potency entry is “inactive”.

Turning to `S=c1nc(C23CC4CC(CC(C4)C2)C3)nc2sccn12`, the Potency entry is “inactive”.

With `O=C(CSc1ccc(-c2ccco2)nn1)Nc1cccc(F)c1`, the Potency result is “inactive”.

With `Cn1c(SCC(=O)Nc2cccc(O)c2)nnc1-c1ccc(S(=O)(=O)N2CCOCC2)cc1`, the Potency result is “inactive”.

As to `Cc1ccc(N(C(=O)c2ccc(CN3CCOCC3)o2)C(C(=O)NCCC(C)C)c2cccs2)c(C)c1` (configuration not stated), the Potency result is “inactive”.

`Cc1ccc(-c2cc(C(=O)N/N=C/C=C/c3ccco3)c3ccccc3n2)cc1C`: the Potency entry is “inactive”.

As for `COc1c(O)ccc2c1CN1CCc3cc4c(cc3C1C2)OCO4` (configuration not stated), the Potency entry is “inactive”.

Consider `CC(=O)c1cc(C#N)c(SCC(=O)Nc2nccs2)nc1C`, for which the Potency result was “inactive”.

For the compound `O=C(c1ccc[nH]c1=S)N1CCN(S(=O)(=O)c2ccc(Br)cc2Cl)CC1`, the Potency result is “inactive”.

Turning to `O=[N+]([O-])c1cc(Br)c(O)c(/C=N/Nc2nc3ccccc3s2)c1`, the Potency result is “inactive”.

As for `O=C(Cc1cccs1)Nc1nnc(SCc2ccc(F)cc2)s1`, the Potency entry is “inactive”.

Regarding `Cc1ccc(NC(=O)OCCNC(=O)c2ccncc2)cc1`, the Potency entry is “inactive”.

Turning to `O=c1[nH]c2ccccc2n2c(-c3ccccc3)nnc12`, the Potency is 25.1 µM (active).

Turning to `COc1cccc(/C=N\NC(=O)C2=NNC(=O)C2C)c1O` (configuration not stated), the Potency is 17.8 µM (active).

For the compound `Cc1nc2cc(C(F)(F)F)ccc2n1CCNc1nc(-c2cc(Cl)c(N)c(Cl)c2)cs1`, the Potency result was “inactive”.

With `O=C(NCc1ccccn1)c1c(O)c2c([nH]c1=O)CCCC2`, the Potency result is “inactive”.

Consider `Cc1ccc(CCC(=O)Nc2ncc(Cc3cc(Cl)ccc3Cl)s2)o1`, for which the Potency entry was “inactive”.

Consider `Cc1ccc(Cn2c(SCC(=O)N/N=C/c3ccccc3OCC(=O)O)nc3ccccc32)cc1`, for which the Potency result was “inactive”.

On to `CCn1cc(C(=O)NCc2ccc3c(c2)OCO3)c2cc(OC)c(OC)cc2c1=O`, for which the Potency entry is “inactive”.

For the compound `CN1CCN(c2ccc(S(=O)(=O)Nc3ccccc3)cc2[N+](=O)[O-])CC1`, the Potency result was “inactive”.

Take `CSc1ccc(/C=N\NC(=O)COc2ccc(Cl)cc2Br)cc1`: the Potency result was “inactive”.

For the compound `Cc1ccc(-n2nc(-c3ccco3)cc2C(=O)NCc2cccnc2)cc1`, the Potency result was “inactive”.

For `O=C(N/N=C/c1ccc(O)c(O)c1)C1c2ccccc2Oc2ccccc21`, the Potency result is “inactive”.

In the case of `Cc1cc(NC(=O)CSc2nnc(-c3ccc(Cl)s3)o2)no1`, the Potency entry is “inactive”.

For `CSC1=NCCN1C(=O)Cc1cccc2ccccc12`, the Potency result was “inactive”.

Turning to `CC(C)(C)C(=O)OCc1nc(-c2ccc(O)c(O)c2)cs1`, the Potency entry is “inactive”.

Regarding `Brc1c(CSc2nncc3ccccc23)nc2ccccn12`, the Potency result was “inactive”.

`CC1CC(c2ccccc2)n2nc(NC(=O)c3cccs3)nc2N1` (configuration not stated): the Potency entry was “inactive”.

On to `CNC(=O)COc1ccc(S(=O)(=O)Nc2ccccc2)cc1`, for which the Potency result is “inactive”.

For the compound `CCS(=O)(=O)Nc1ccc(C2=NN(C(C)=O)C(c3cccs3)C2)cc1` (configuration not stated), the Potency entry was “inactive”.

Regarding `O=c1[nH]c(-c2cccs2)nc2ccccc12`, the Potency result is “inactive”.

Take `COc1ccc(C(=O)CCc2ccccc2O)c(OC)c1`: the Potency result is “inactive”.

As for `Oc1ccccc1N1CCN(c2ncnc3sc(-c4ccccc4)cc23)CC1`, the Potency entry was “inactive”.

Consider `O=c1c2ccccc2nnn1CSc1nnnn1-c1ccccc1`, for which the Potency result is “inactive”.

Take `Cc1ccc(CNC(=O)C2CCCN2C(=O)NCc2ccccc2)cc1` (configuration not stated): the Potency result is “inactive”.

With `COc1ccc(-c2csc(Cc3nc(O)cs3)n2)cc1`, the Potency entry was “inactive”.

`COc1cccc(C(=O)NNS(=O)(=O)c2ccc(F)cc2)c1`: the Potency entry was “inactive”.

In the case of `COc1ccc(C2CC(c3ccc([N+](=O)[O-])cc3)=NN2C(C)=O)cc1` (configuration not stated), the Potency entry is “inactive”.

As to `C/C=C\C=C\C(=O)N1CC2(CC(c3cccc(NC(=O)/C(C)=C\C)c3)=NO2)C[C@H]1C(N)=O` (some centres not stated), the Potency entry is “inactive”.

Turning to `O=S(=O)(c1ccc2ccccc2c1)N1CCN(S(=O)(=O)N2CCOCC2)CC1`, the Potency entry is “inactive”.

On to `O=C(NCc1ccccn1)c1ccc2nc(-c3ccco3)c(-c3ccco3)nc2c1`, for which the Potency result was “inactive”.

As for `Cc1coc2c(O)cc3c(c12)OC1(N2CCCCC2)C(=O)NCCCC31` (configuration not stated), the Potency result is “inactive”.

In the case of `CCN(/N=C/c1ccccc1)c1cc(=O)n(C)c(=O)[nH]1`, the Potency result was “inactive”.
